Bioassay records: PubChem, several laboratories
IEC-6 tox: IEC-6 cytotoxicity, counter-screen for KLF5 inhibitors. luminescence viability. inhibition, % at 5 µM. actives 0.78% (n = 290,000);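 note: 0% = plate median of test compound wells and 100% = cytotoxic reference compound wells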
BaF3 tox: reduces parental Ba/F3 cell viability, JAK2V617F counter-screen | CellTiter-Glo ATP luminescence | inhibition, % at 5.6 µM | actives 1.1% (n = 220,000) | AID 1486;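 active = inhibition above a per-campaign cutoff, the mean inhibition of all tested compounds plus 3 SD, cut at about 27% in these data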;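 note: 0% = DMSO wells and 100% = JAK Inhibitor I control wells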
aSyn UTR inh: 5' untranslated region of α-synuclein, MLPCN primary screen. alpha-synuclein 5'UTR reporter, inhibitor activity. inhibition, % (tested at 7.5 µM). actives 0.82% (n = 300,000). AID 1813; in the data active = inhibition above about 60%; inconclusive = no clear call, values can overlap the other calls;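 note: H4 neuroglioblastoma cells stably carrying SNCA 5'UTR luciferase fusion; 0% = DMSO wells and 100% = positive control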
KLF5 inh: inhibitors of KLF5 expression | DLD-1 KLF5 promoter-luciferase reporter, luminescence | inhibition, % at 5 µM | actives 0.23% (n = 290,000);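 active = inhibition above a per-plate limit of that plate's mean compound inhibition plus 3 SD, cut at about 60% in these data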;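 note: 0% = DMSO wells and 100% = LY294002 at 200 µM; higher means less KLF5 promoter-driven luciferase light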
Ba/F3 V617F tox: lowers viability of Ba/F3 cells expressing EpoR and JAK2V617F. ATP luminescence. inhibition, % at 5.6 µM. actives 1.1% (n = 220,000). AID 1446;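 active = inhibition above the campaign mean plus 3 SD over all tested compounds, cut at about 24% in these data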;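 note: cytokine-independent growth of Ba/F3 cells driven by EpoR plus mutant JAK2; 0% = DMSO-treated cells and 100% = JAK inhibitor I control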
APP transl inh: APP translation inhibition. AID 1285. actives 0.82% (n = 190,000). SH-SY5Y APP 5'UTR-luciferase reporter, luminescence. inhibition, % at 2 µM;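 active = inhibition above a set limit, derived from the sample mean plus 3 SD, cut at about 45% in these data; inconclusive = one replicate passes the limit while the other fails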
IEC-6 tox confirm: confirmation of cytotoxic compounds in rat IEC-6 intestinal epithelial cells; shares compounds with IEC-6 tox; IEC-6 rat intestinal epithelial viability, luminescence; inhibition, % at 5 µM; actives 63% (n = 1,900);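 note: 0% = vehicle and 100% = reference cytotoxic drug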
* hit, by the source's call; ? = inconclusive; . = not tested or not shown. A selection: hits, their analogues and other compounds. The true share with any hit is near 2.2%. Cut-off read from the data, not from the text of the source, unless noted: active = inhibition above about 22%; inactive = the rest.

SMILES	IEC-6 tox	BaF3 tox	aSyn UTR inh	KLF5 inh	Ba/F3 V617F tox	APP transl inh	IEC-6 tox confirm
O=C(CSc1cccc[n+]1[O-])Nc1ccccc1Oc1ccccc1	23.5*	8.1	30.2	-10.3	3.4	-5.9	6.1
O=C(COC(=O)CNC(=O)c1cccs1)Nc1ccc(C(F)(F)F)cc1[N+](=O)[O-]	.	.	15.4	.	.	.	.
Cn1cc([N+](=O)[O-])c(C(=O)Nc2sc3c(c2C#N)CCC3)n1	91.9*	.	64.2*	13.9	.	.	29.4*
CCc1nnc(NC(=O)c2nc(S(=O)(=O)Cc3ccccc3)ncc2Cl)s1	34.0*	.	-24.0	8.7	.	.	6.6
CCn1c(CCNC(=O)c2cccs2)nnc1SCC(=O)NC1CCCCC1	25.1*	2.0	-4.1	-28.4	5.8	-27.2	4.8
CCOC(=O)c1ccc(NC(=O)Nc2ccon2)cc1	87.3*	87.8*	64.2*	60.2	87.6*	.	65.0*
CCCCN1C(=O)C(=O)N(CC(=O)Nc2ccccc2C(=O)OCC)C1=O	-4.1	.	9.8	-16.9	.	.	.
COc1ccc(CNC(=O)Cc2ccc(NC(=O)C3=C(C)OCCS3)cc2)cc1	65.3*	.	-13.1	10.2	.	.	43.0*
O=C(Nc1ccccc1C(=O)NCCCN1CCOCC1)c1ccc(F)cc1	-1.9	.	-3.2	-10.8	.	.	.
CSCCC(NC(=O)c1ccccc1Cl)C(=O)Nc1ccc(C)c(S(=O)(=O)N2CCOCC2)c1 (centres undefined)	.	.	-5.0	.	.	.	.
Clc1ccc(CSc2nncn2-c2ccccn2)cc1	1.8	6.5	1.6	-18.0	-2.3	0.2	.
CC(=O)c1cccc(NS(=O)(=O)c2cc(-c3cnc(C4CC4)o3)ccc2C)c1	41.0*	.	19.1	11.7	.	.	31.3*
N#C/C(=C\c1c(F)cccc1Cl)C(=O)NC1CC1	-0.3	.	-4.5	-0.4	.	.	.
Fc1ccc(NC(=S)N2CCN(c3ccccn3)CC2)cc1Cl	.	.	12.1	.	.	.	.
COc1ccc(NC(=O)CN(C)C(=O)CN2C(=O)C3CCCCC3C2=O)cc1 (centres undefined)	.	.	1.5	.	.	.	.
Cc1c(C)c2ccc(OCC(=O)N(C)C)c(C)c2oc1=O	-5.2	4.8	-40.5	-27.3	-1.8	2.9	.
Cc1[nH]n2c(=O)cc(C(C)(C)C)nc2c1-c1ccccc1	33.5*	13.4	49.2	23.1	8.8	13.5	35.3*
Nc1nc2c(ncn2[C@H]2C[C@H](O)[C@@H](CO)O2)c(=O)[nH]1	.	.	7.1	.	.	.	.
CCCCOc1ccc(C2CCC(C(C)=O)C(C)C2)cc1 (centres undefined)	-3.4	-1.7	-169.3	-3.4	-2.4	.	.
COc1ccc(-n2c(N)c(C(=O)Nc3c(C)n(C)n(-c4ccccc4)c3=O)c3nc4ccccc4nc32)cc1	-6.4	3.9	18.9	-3.2	-3.6	.	.
COc1ccccc1CNS(=O)(=O)c1ccc(-c2cnc(C3CC3)o2)cc1	69.2*	.	61.2	54.6	.	.	53.7*
COc1cc(NC(=O)c2noc(C)c2[N+](=O)[O-])c(OC)cc1Cl	64.4*	.	-9.4	-47.0	.	.	17.3
Cc1cccc(N(C)S(=O)(=O)c2ccc(-c3cnc(C4CC4)o3)cc2)c1	90.8*	.	97.4*	55.9	.	.	64.6*
Cc1nc(NC(=O)c2ccco2)sc1C(=O)O	35.2*	.	-18.3	-1.5	.	.	27.0*
CN(/N=C/c1ccc(N(C)C)cc1)C1=NS(=O)(=O)c2ccccc21	37.9*	.	-97.1	-9.5	.	.	16.3
SMILES	IEC-6 tox	BaF3 tox	aSyn UTR inh	KLF5 inh	Ba/F3 V617F tox	APP transl inh	IEC-6 tox confirm
COc1cc(OC)c(C(=O)OCC(=O)NCCC2=CCCCC2)cc1OC	.	.	5.6	.	.	.	.
Cc1ccc(Nc2cc(C(=O)NCCCN3CCOCC3)c3ccccc3n2)cc1C	6.7	.	-48.5	-50.1	.	.	.
O=C(Nc1cc(=O)[nH]c(=O)[nH]1)c1cccc(C(F)(F)F)c1	-1.8	.	-4.0	-16.5	.	.	.
Cc1cs/c(=N/C(=S)Nc2ccccc2)n1C	0.0	4.6	-114.5	-102.8	0.1	-132.9	.
Oc1c(C(c2ccc(Cl)cc2)N2CCCC2)cc(Cl)c2cccnc12 (centres undefined)	-2.3	11.7	33.1	50.6	4.5	11.1	.
CCOc1ccc(NC(=S)N2CCC(NC(=O)C3CCCCC3)CC2)cc1	6.7	.	9.0	9.0	.	.	.
COc1ccccc1-n1cnc2cc(NCc3ccco3)ccc21	79.6*	78.2*	?	55.7	73.6*	94.3*	56.3*
CCN1CCN(S(=O)(=O)c2ccc(C(=O)Nc3sc4c(c3C(N)=O)CCN(CC)C4)cc2)CC1	-0.7	.	-7.2	-5.0	.	.	.
Cc1ccc(S(=O)(=O)/N=C2/C=C(Sc3ncn[nH]3)C(=O)c3ccccc32)cc1	25.6*	72.0*	.	-23.1	73.1*	64.2*	-3.0
COCc1nnc(NC(=O)C2CC(=O)N(CCc3ccc(F)cc3)C2)s1 (centres undefined)	0.6	.	1.7	5.5	.	.	.
CCOC(=O)c1c(C)[nH]c(C(=O)N/N=C\c2ccccc2Cl)c1C	12.8	10.9	-63.7	-12.7	5.2	-1.8	.
O=C(Nc1ccc(N2CCOCC2)cc1)c1ccc([N+](=O)[O-])o1	79.4*	.	-103.3	10.4	.	.	25.4*
CCOc1ccc2nc(-c3ccccc3)[nH]c2c1	42.2*	54.0*	2.2	14.1	71.5*	-142.2	29.8*
CCN(CC)c1ccc(/C=C/c2cccc[n+]2C)c(OC)c1	28.0*	.	?	19.4	.	.	29.5*
COc1ccc(-c2c(C#N)c(N)nc3c2CCc2ccccc2-3)cc1OC	33.8*	10.2	-40.3	22.4	21.8	18.7	23.9*
COc1ccc(S(=O)(=O)N2CCCc3ccccc32)cc1[N+](=O)[O-]	59.2*	.	51.7	48.3	.	.	44.0*
COc1ccc(NC(=O)c2cccc([N+](=O)[O-])c2)cc1	3.9	4.6	-105.0	-56.9	4.2	-6.9	.
O=C(Cc1cccc2ccccc12)Nc1ccc(O)cc1C(=O)O	-0.8	.	10.6	2.9	.	.	.
Cc1ccc(CNC(=O)Cn2nnc(C(=O)Nc3cccc(C)c3C)c2N)cc1	-0.9	.	6.6	-1.9	.	.	.
Cc1nc(SCC(=O)Nc2cccc(Cl)c2)n[nH]1	2.5	5.0	-6.4	-9.3	0.9	-3.6	.
COc1ccc(NS(=O)(=O)c2ccc(-c3cnc(C4CC4)o3)cc2)cc1OC	50.4*	.	41.3	35.9	.	.	39.5*
CCOC(=O)Cc1csc(NC(=O)c2cc3c(s2)CCCC3)n1	-3.3	5.7	-18.2	-21.8	-3.0	-44.1	.
Cc1ccc(Nc2nc(N/N=C\c3ccc4c(c3)OCO4)nc(N3CCOCC3)n2)cc1	49.4*	15.2	-30.2	-49.1	2.5	16.4	67.1*
CCOc1c(Cl)cc(C(=O)Nc2ccccc2C(=O)O)cc1Cl	36.8*	26.7*	-4.7	-76.7	25.2*	6.1	17.3
O=C(O)c1nn(CCSc2ccccc2F)c(=O)c2ccccc12	9.4	1.3	11.5	-19.2	-5.2	.	.
